High-throughput results (PubChem BioAssay)
TEAD-YAP inh = TEAD-YAP interaction inhibition; HEK-TIYL cells, TEAD-Gal4/YAP UAS-luciferase luminescence; inhibition, % at 9.12 µM; actives 1.4% (n = 640,000); AID 1259422; in the data active = inhibition above about 32%;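 note: 0% = median of test compound wells and 100% = reference inhibitor wells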
FBW7 activator = activators of human E3 ligase FBW7; Q969H0; AlphaScreen FBW7–phospho-cyclin E peptide binding, activator screen; normalized activity (activation), % at 26.1 µM; actives 0.13% (n = 650,000); AID 1259310; in the data active = normalized activity above about 1.9%;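 note: purified mutant Fbw7 with reduced substrate affinity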
GPR151 activ = activates the human receptor GPR151 | Q8TDV0 | PathHunter beta-arrestin GPR151 cells, luminescence | activation, % at 11.2 µM | actives 1% (n = 650,000) | AID 1508602; in the data active = activation above about 4.9%;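 note: 0% = median of compound wells and 100% = cells with positive control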
MITF primary = blocks human microphthalmia-associated transcription factor | O75030 | AlphaScreen MITF homodimerization, bead proximity signal | inhibition, % at 2.6 µM | actives 0.91% (n = 650,000) | AID 1259374; in the data active = inhibition above about 50%;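 note: 0% = vehicle wells with protein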
Target sequence (O75030 whole entry, looked up): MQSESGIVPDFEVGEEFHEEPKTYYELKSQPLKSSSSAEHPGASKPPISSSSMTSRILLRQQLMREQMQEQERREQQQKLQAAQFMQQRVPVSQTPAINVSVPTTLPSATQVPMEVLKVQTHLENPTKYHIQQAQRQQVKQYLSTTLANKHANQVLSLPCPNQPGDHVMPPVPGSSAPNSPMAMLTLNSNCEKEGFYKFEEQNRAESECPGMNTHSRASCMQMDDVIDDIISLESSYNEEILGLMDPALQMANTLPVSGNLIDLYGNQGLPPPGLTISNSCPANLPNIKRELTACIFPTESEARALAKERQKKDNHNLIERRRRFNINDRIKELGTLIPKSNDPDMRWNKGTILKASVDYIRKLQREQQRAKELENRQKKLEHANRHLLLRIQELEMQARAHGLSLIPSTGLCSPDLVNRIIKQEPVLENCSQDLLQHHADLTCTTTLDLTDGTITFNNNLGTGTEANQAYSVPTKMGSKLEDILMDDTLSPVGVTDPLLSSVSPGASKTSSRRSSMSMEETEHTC
* = called active by the depositor. Hits are enriched below; roughly 3.4% of the tested compounds scored in any of these assays.

SMILES	TEAD-YAP inh	FBW7 activator	GPR151 activ	MITF primary
O=C(NCc1ccco1)C1CC12CCN(C(=O)c1cc(-c3ccccc3)no1)CC2 (centres undefined)	-12.1	0.0	2.0	12.8
Cc1ccccc1C(=O)N/N=C/c1ccc(O)c(Br)c1	71.1*	-1.1	0.7	0.3
O=C(CCC(=O)c1ccc(Br)cc1)Nc1cccnc1	-5.2	-0.2	-0.5	4.7
COc1ccc(-c2n[nH]c3c2C(c2ccc(F)cc2)NC3=O)cc1 (centres undefined)	14.3	-0.1	1.8	4.2
NC(=O)c1ccc(-c2nc(Nc3ccc(N4CCOCC4)cc3)c3[nH]cnc3n2)cc1	72.7*	-0.1	1.0	-1.6
NC(=O)c1c(Cl)nc(Cl)c([N+](=O)[O-])c1Cl	98.2*	-0.1	-1.0	5.2
CC(C)C1CC(C(=O)NCCN2Cc3ccccc3OC(c3ccsc3)C2)CCO1 (centres undefined)	16.5	-0.1	0.7	-17.8
O=C(CN1CCCC(c2ncncc2-c2ccncc2)C1)N1CCc2ccccc21 (centres undefined)	-1.9	0.0	0.1	17.9
O=C1N(Cc2cccnc2)C[C@@H]2C[C@@H](c3ccc(Oc4ncccn4)cc3)N3CCC[C@@]123	1.2	0.0	0.4	5.3
CCOc1cccc(/C=N/NC(=O)c2cc(-c3ccco3)[nH]n2)c1O	38.9*	-0.5	2.1	28.6
CCCC(=O)NC(c1ccc(C)cc1)c1ccc2cccnc2c1O (centres undefined)	69.2*	-0.5	0.6	4.0
COc1ccccc1NC1=C/C(=N/S(=O)(=O)c2ccccc2)c2ccccc2C1=O	47.7*	-0.6	-0.8	71.2*
O=C(NCCc1ccccc1)c1nnc(-c2cccnc2)o1	1.6	-0.1	0.0	-5.6
O=C(N/N=C/c1ccc(-c2cccc([N+](=O)[O-])c2)o1)c1cccc(F)c1	-3.6	0.0	-0.1	-5.0
COC(=O)c1cc(C(=O)N2CCN(c3cccc(Cl)c3)CC2)cc([N+](=O)[O-])c1	63.1*	0.0	0.7	3.8
CCCNC(=O)Cn1nc(-c2cc3c(s2)CCC3)oc1=O	-26.8	-0.1	-1.0	0.9
CCN1CCN(Cc2ccc(NC(=O)Nc3ccccc3Cl)cc2)CC1	33.7*	-0.1	-0.2	18.7
CCN1/C(=C/c2ccc3ccccc3[n+]2CC)Sc2c1ccc1ccccc21	87.0*	-0.3	1.4	42.6
COc1cc(OC)cc(C(=O)N/N=C(\C)CC(=O)Nc2ccccc2C(F)(F)F)c1	49.5*	-0.2	-1.6	-1.7
Nc1ccc2nc(-c3ccc(O)cc3)sc2c1	75.8*	-0.1	-10.2	10.8
CN(C)c1ccc(/C=N\NC(=O)c2cc(N)ccc2O)cc1	8.5	-0.5	0.2	64.2*
O=C(N/N=C/c1ccc(N2CCOCC2)o1)c1ccccc1	-32.0	0.1	0.1	15.5
COc1ccccc1C(=O)Nc1cccc(N2CCC(NCCc3cccs3)CC2)c1	50.6*	0.0	-0.9	20.4
O=C(C1CCCN(c2nnc(N3CCCC3=O)s2)C1)N1CCCC1 (centres undefined)	4.4	0.3	-0.3	7.1
Nc1nc(NCc2ccccc2)cc(-c2ccc3[nH]ccc3c2)n1	34.2*	-0.1	-0.6	0.2
SMILES	TEAD-YAP inh	FBW7 activator	GPR151 activ	MITF primary
CC(C)n1nccc1-c1nnc(NC(=O)C(C)(C)Oc2ccc(Cl)cc2)o1	37.5*	-0.8	-0.1	31.1
O=C(Nc1ccc(Oc2ccccc2)cc1)c1cc2cc(Cl)cc(Cl)c2oc1=O	-4.8	0.0	-0.8	5.4
c1cncc(CNc2ncnc3nc(Nc4ccc(N5CCOCC5)cc4)[nH]c23)c1	9.9	-0.1	-1.0	-8.3
COC(=O)c1c(NC(=O)c2ccc3c(c2)OCO3)sc(C)c1C	-8.8	0.1	-0.3	0.5
COc1cc2nc(-c3cccc(N)c3)nc(Nc3ccc(Oc4ccccc4)cc3)c2cc1OC	35.5*	-0.1	-0.1	2.8
Nc1nc(Nc2ccncn2)nc2c1ncn2-c1ccccc1	-9.9	4.2*	-0.4	-4.0
CCC(C(=O)N1CCCCCC1)n1c2ccccc2c2nc(=O)cc(C)n21 (centres undefined)	2.6	0.0	0.0	7.5
Clc1ccc2nc(-c3ccccc3)cn2c1	76.8*	0.2	-9.3	12.0
COC(=O)C1=C(N)Oc2cc(C)[nH]c(=O)c2C1c1ccccc1 (centres undefined)	12.0	0.3	0.3	14.4
CCOc1ccc(S(=O)(=O)N2CC(=O)Nc3ccccc32)cc1	42.0*	0.0	2.3	1.7
COc1ccc(-c2cc3c(c(OC)c2)OCCN(C(=O)c2n[nH]c4c2CCC4)C3)cc1OC	-8.4	0.1	-0.2	6.4
COc1ccc2c(c1)c(C=O)c(C)n2C	-1.8	0.4	-1.8	14.5
N#Cc1nc(N2CCCC2)nc(N2CCCC2)n1	37.4*	-0.1	0.2	4.4
CCN1CCN(C2=CC(=[N+]3CCCC3)CC(C)(C)C2)CC1	5.8	-0.1	2.4	-8.1
CCN=C1NN=C(c2ccc(C)cc2)CS1	73.4*	-0.3	1.3	7.5
N#CCC(=O)N/N=C\c1c[nH]c2c1ccc1ccccc12	-2.0	0.0	-0.3	6.5
O=c1oc2cc(Cl)c(O)cc2s1	-2.2	-0.8	0.6	18.6
O=c1c(Nc2cccc(Cl)c2)c(-c2ccccc2)c1=O	0.6	0.0	-1.4	9.1
CNC(=O)c1ccccc1Nc1cc(NC(=O)Cc2cccc(OC)c2)ncc1C(F)(F)F	63.6*	-0.2	1.4	-9.5
COc1cc(Nc2ccn3ncc(-c4ccccc4Cl)c3n2)cc(OC)c1OC	36.0*	1.6	0.0	8.9
O=C(c1ccc2cncc(-c3ccccc3)c2n1)N1CCC(O)CC1	50.9*	-0.8	-0.3	6.5
O=[N+]([O-])c1ccc(O)c(/C=N/Nc2ncccc2[N+](=O)[O-])c1	-3.1	0.0	-0.1	5.1
CCS(=O)(=O)N1CCN(Cc2cc(Br)ccc2O)CC1	1.4	-0.1	-0.3	54.2*
COCCNC(=O)CN(C(=O)c1snc(C(N)=O)c1N)c1ccccc1F	-12.9	-0.1	0.6	-0.8
CSc1ccc(CN(CCO)Cc2ccccc2)cc1	12.7	0.8	1.6	34.8
SMILES	TEAD-YAP inh	FBW7 activator	GPR151 activ	MITF primary
COc1ccc(OC)c(NC(=O)c2c(Cl)nc(Cl)c(Cl)c2Cl)c1	64.4*	0.1	-1.4	-5.2
Oc1ccc(N=Nc2ncn[nH]2)c(O)c1	10.8	-0.4	-0.3	91.6*
CC1CCCCC1NC(=O)c1cc(S(=O)(=O)N2CCc3ccccc32)ccc1F (centres undefined)	2.1	0.0	-0.8	-2.5
Cc1ccc(C)c(N2C(=O)CN(S(C)(=O)=O)CC2(C)C(=O)NC2CCCCCC2)c1 (centres undefined)	2.6	0.1	-0.4	11.7
Cc1cc(C(=O)COC(=O)c2cccnc2Cl)c(C)n1Cc1cccs1	47.0*	0.0	-0.3	5.2
CCc1c(C)sc(NC(=O)C2CC2c2ccccc2)c1C(N)=O (centres undefined)	32.9*	0.5	4.4	9.0
COc1ccc(/C=N/Nc2cc(-n3cc(C)cn3)ncn2)c(OC)c1	-2.8	0.2	-0.8	-6.3
CC(=O)C1=C(C)NC(SCC(=O)c2ccc(C)c(C)c2)=C(C#N)C1c1ccco1 (centres undefined)	8.9	1.9*	-0.4	22.9
COc1ccc(-c2cc3ccc(O)cc3oc2=O)cc1	69.6*	1.6	-9.8	-8.5
